Source: PubChem BioAssay (Tox21)
Unmarked numbers belong to inactive results. Records with an inconclusive call do not appear. Active and inactive are the calls of the source. Unless noted, calls follow the shape of the dose curve; as a rule, active = well fitted inhibition curve with a large enough effect in the repeat runs (not every such curve was filed as active); inconclusive = weak or mixed curves; inactive = flat fitted curve, though single readings scatter.

Test system: not listed separately
Experiment: qHTS assay to identify small molecule agonists of the TGF-beta/Smad signaling pathway (AID 1346859; active = well fitted activation curve with a large enough effect in the signal ratio in the repeat runs, not every such curve was filed as active; the % refers to the signal ratio)
Conditions: SBE-bla HEK293T, TGF-beta/Smad beta-lactamase reporter, 5 h; series mostly up to 76.8 µM
Summary of the method: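 Reporter line: HEK 293T with stably integrated SBE-controlled beta-lactamase. Compound exposure lasts 5 hr at 37 C and 5% CO2; substrate loading follows for 2 hr at room temperature, with emission read at 460 and 530 nm.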
% is scaled to controls: 0 for no effect and ±100 for the full control effect.

Row | SMILES | outcome | activation
1 | COc1cc2c(cc1OC)CN(C(=O)[C@H](C)N[C@@H](CCc1ccccc1)C(=O)O)[C@H](C(=O)O)C2 | inactive | –
2 | O=C(Cn1ccnc1[N+](=O)[O-])NCc1ccccc1 | inactive | –
3 | COC(=O)/C=C\C(=O)O | inactive | –
4 | CCCCOC(=O)C(C)O (stereo unspecified) | inactive | –
5 | N#CCC(=O)NN | inactive | –
6 | Cc1cc(C)c(C(=O)O)c(C)c1 | inactive | –
7 | CCOc1cccc(N)c1 | inactive | –
8 | O=C(CCCl)NCCc1ccccc1 | inactive | –
9 | CC(=O)C1C(=O)C=C(C)OC1=O (stereo unspecified) | inactive | –
10 | CCOc1ccccc1OCC1CNCCO1 (stereo unspecified) | inactive | –
11 | CC1(C)O[C@H]2CC(=O)OC[C@]23[C@H]2CC[C@@]4(C)[C@H](c5ccoc5)OC(=O)[C@H]5O[C@]54[C@]2(C)C(=O)C[C@@H]13 | inactive | –
12 | CCO[Si](CC)(OCC)OCC | inactive | –
13 | CC(=O)CCc1ccc(OC(C)=O)cc1 | inactive | –
14 | CCCCCCC1(C)CCC(=O)O1 (stereo unspecified) | inactive | –
15 | O=C(O)[C@H](O)c1ccccc1 | inactive | –
16 | C=CC/C=C/C | inactive | –
17 | CCC(C)C(=O)OCCc1ccccc1 (stereo unspecified) | inactive | –
18 | COP(=O)(O)OP(=O)(O)OC | inactive | –
19 | O=C(O)c1cc2ccccc2nc1C(=O)O | inactive | –

Row | SMILES | outcome | activation
20 | COc1cc(/C=C/C(N)=O)cc(OC)c1OC | inactive | –
21 | COC(=O)c1cc(Cl)cc(Cl)c1 | inactive | –
22 | O=C1c2ccccc2C(=O)c2cc(Cl)ccc21 | – | 1.62% [at 6.97 µM]
23 | CO[C@@]1(NC(=O)Cc2cccs2)C(=O)N2C(C(=O)O)=C(COC(N)=O)CS[C@@H]21 | inactive | –
24 | C[C@H]1[C@@H](c2ccccc2)NC(=O)N1C | inactive | –
25 | CC/C=C\CCOC(=O)c1ccccc1O | inactive | –
26 | Cc1ccccc1C(N)=O | inactive | –
27 | OC1OCCOC1O (stereo unspecified) | inactive | –
28 | C/C=C(\C)C(C)=O | inactive | –
29 | COC(=O)c1ccccc1C(=O)O | inactive | –
30 | CC(C)c1ccc(C=O)cc1 | inactive | –
31 | CCC/C=C(\C=O)CC | inactive | –
32 | CSc1cnccn1 | inactive | –
33 | CCOC(=O)CC1(C)OCC(C)O1 (stereo unspecified) | inactive | –
34 | CC(=O)CC(=O)OC(C)(C)C | inactive | –
35 | Cc1c(NC(=O)c2cccnc2)c(=O)n(-c2ccccc2)n1C | inactive | –
36 | c1ccc(-c2nn[nH]n2)cc1 | inactive | –
37 | CCCCCCCCCCOC(C)=O | inactive | –

Molecular target: Thyrotropin-releasing hormone receptor (Homo sapiens) (UniProt P34981)
Sequence (P34981 whole entry, looked up): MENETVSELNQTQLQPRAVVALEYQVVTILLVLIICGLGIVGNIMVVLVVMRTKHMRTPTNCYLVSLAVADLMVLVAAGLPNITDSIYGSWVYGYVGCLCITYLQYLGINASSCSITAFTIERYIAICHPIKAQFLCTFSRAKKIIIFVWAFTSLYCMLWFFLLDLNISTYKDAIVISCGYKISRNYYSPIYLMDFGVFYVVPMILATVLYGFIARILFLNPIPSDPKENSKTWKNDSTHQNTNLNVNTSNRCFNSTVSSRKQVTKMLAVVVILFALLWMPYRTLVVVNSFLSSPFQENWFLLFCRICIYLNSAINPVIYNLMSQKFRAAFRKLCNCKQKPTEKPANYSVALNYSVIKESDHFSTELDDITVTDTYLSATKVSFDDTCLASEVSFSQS
Experiment: qHTS assay to identify small molecule antagonists of the thyrotropin-releasing hormone receptor (TRHR) signaling pathway (AID 1346877)
Conditions: TRHR-HEK293, TRH-induced calcium fluorescence, antagonist mode; series mostly up to 51.3 µM
Summary of the method: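 Human TRHR in HEK293 cells; inhibition of the intracellular calcium rise triggered by 1 nM TRH was followed by fluorescence over 3 min. Compounds were run at 15 concentrations, three replicates each.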

Row | SMILES | outcome | activity, negative = inhibition
38 | COc1cc2c(cc1OC)CN(C(=O)[C@H](C)N[C@@H](CCc1ccccc1)C(=O)O)[C@H](C(=O)O)C2 | inactive | –
39 | O=C(Cn1ccnc1[N+](=O)[O-])NCc1ccccc1 | inactive | –
40 | COC(=O)/C=C\C(=O)O | inactive | –
41 | CCCCOC(=O)C(C)O (stereo unspecified) | inactive | –
42 | N#CCC(=O)NN | inactive | –
43 | Cc1cc(C)c(C(=O)O)c(C)c1 | inactive | –
44 | CCOc1cccc(N)c1 | inactive | –
45 | O=C(CCCl)NCCc1ccccc1 | inactive | –
46 | CC(=O)C1C(=O)C=C(C)OC1=O (stereo unspecified) | inactive | –
47 | CCOc1ccccc1OCC1CNCCO1 (stereo unspecified) | inactive | –
48 | CC1(C)O[C@H]2CC(=O)OC[C@]23[C@H]2CC[C@@]4(C)[C@H](c5ccoc5)OC(=O)[C@H]5O[C@]54[C@]2(C)C(=O)C[C@@H]13 | inactive | –
49 | CCO[Si](CC)(OCC)OCC | inactive | –
50 | CC(=O)CCc1ccc(OC(C)=O)cc1 | inactive | –
51 | CCCCCCC1(C)CCC(=O)O1 (stereo unspecified) | inactive | –
52 | O=C(O)[C@H](O)c1ccccc1 | inactive | –
53 | C=CC/C=C/C | inactive | –
54 | CCC(C)C(=O)OCCc1ccccc1 (stereo unspecified) | inactive | –
55 | COP(=O)(O)OP(=O)(O)OC | inactive | –
56 | O=C(O)c1cc2ccccc2nc1C(=O)O | inactive | –

Row | SMILES | outcome | activity, negative = inhibition
57 | COc1cc(/C=C/C(N)=O)cc(OC)c1OC | inactive | –
58 | COC(=O)c1cc(Cl)cc(Cl)c1 | inactive | –
59 | O=C1c2ccccc2C(=O)c2cc(Cl)ccc21 | – | -0.75% [at 4.65 µM]
60 | CO[C@@]1(NC(=O)Cc2cccs2)C(=O)N2C(C(=O)O)=C(COC(N)=O)CS[C@@H]21 | inactive | –
61 | C[C@H]1[C@@H](c2ccccc2)NC(=O)N1C | inactive | –
62 | CC/C=C\CCOC(=O)c1ccccc1O | inactive | –
63 | Cc1ccccc1C(N)=O | inactive | –
64 | OC1OCCOC1O (stereo unspecified) | inactive | –
65 | C/C=C(\C)C(C)=O | inactive | –
66 | COC(=O)c1ccccc1C(=O)O | inactive | –
67 | CC(C)c1ccc(C=O)cc1 | inactive | –
68 | CCC/C=C(\C=O)CC | inactive | –
69 | CSc1cnccn1 | inactive | –
70 | CCOC(=O)CC1(C)OCC(C)O1 (stereo unspecified) | inactive | –
71 | CC(=O)CC(=O)OC(C)(C)C | inactive | –
72 | Cc1c(NC(=O)c2cccnc2)c(=O)n(-c2ccccc2)n1C | inactive | –
73 | c1ccc(-c2nn[nH]n2)cc1 | inactive | –
74 | CCCCCCCCCCOC(C)=O | inactive | –

Molecular target: Thyrotropin-releasing hormone receptor (Homo sapiens) (UniProt P34981)
Experiment: qHTS assay to identify small molecule agonists of the thyrotropin-releasing hormone receptor (TRHR) signaling pathway (AID 1346891; calls by dose curve;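 also: HEK293 cells expressing TRHR with calcium dye readout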)
Conditions: TRHR-HEK293 calcium fluorescence, agonist mode; series mostly up to 57.6 µM
Summary of the method: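 Cells: TRHR-Hek293, seeded and incubated 18 h. Dye loading: 2 h at 37 °C. Compound added from DMSO stock by pin tool. Read-out: kinetic calcium fluorescence over 3 min.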

Row | SMILES | outcome | activation
75 | COc1cc2c(cc1OC)CN(C(=O)[C@H](C)N[C@@H](CCc1ccccc1)C(=O)O)[C@H](C(=O)O)C2 | inactive | –
76 | O=C(Cn1ccnc1[N+](=O)[O-])NCc1ccccc1 | inactive | –
77 | COC(=O)/C=C\C(=O)O | inactive | –
78 | CCCCOC(=O)C(C)O (stereo unspecified) | inactive | –
79 | N#CCC(=O)NN | inactive | –
80 | Cc1cc(C)c(C(=O)O)c(C)c1 | inactive | –
81 | CCOc1cccc(N)c1 | inactive | –
82 | O=C(CCCl)NCCc1ccccc1 | inactive | –
83 | CC(=O)C1C(=O)C=C(C)OC1=O (stereo unspecified) | inactive | –
84 | CCOc1ccccc1OCC1CNCCO1 (stereo unspecified) | inactive | –
85 | CC1(C)O[C@H]2CC(=O)OC[C@]23[C@H]2CC[C@@]4(C)[C@H](c5ccoc5)OC(=O)[C@H]5O[C@]54[C@]2(C)C(=O)C[C@@H]13 | inactive | –
86 | CCO[Si](CC)(OCC)OCC | inactive | –
87 | CC(=O)CCc1ccc(OC(C)=O)cc1 | inactive | –
88 | CCCCCCC1(C)CCC(=O)O1 (stereo unspecified) | inactive | –
89 | O=C(O)[C@H](O)c1ccccc1 | inactive | –
90 | C=CC/C=C/C | inactive | –
91 | CCC(C)C(=O)OCCc1ccccc1 (stereo unspecified) | inactive | –
92 | COP(=O)(O)OP(=O)(O)OC | inactive | –
93 | O=C(O)c1cc2ccccc2nc1C(=O)O | inactive | –

Row | SMILES | outcome | activation
94 | COc1cc(/C=C/C(N)=O)cc(OC)c1OC | inactive | –
95 | COC(=O)c1cc(Cl)cc(Cl)c1 | inactive | –
96 | O=C1c2ccccc2C(=O)c2cc(Cl)ccc21 | – | 0.0495% [at 5.23 µM]
97 | CO[C@@]1(NC(=O)Cc2cccs2)C(=O)N2C(C(=O)O)=C(COC(N)=O)CS[C@@H]21 | inactive | –
98 | C[C@H]1[C@@H](c2ccccc2)NC(=O)N1C | inactive | –
99 | CC/C=C\CCOC(=O)c1ccccc1O | inactive | –
100 | Cc1ccccc1C(N)=O | inactive | –
101 | OC1OCCOC1O (stereo unspecified) | inactive | –
102 | C/C=C(\C)C(C)=O | inactive | –
103 | COC(=O)c1ccccc1C(=O)O | inactive | –
104 | CC(C)c1ccc(C=O)cc1 | inactive | –
105 | CCC/C=C(\C=O)CC | inactive | –
106 | CSc1cnccn1 | inactive | –
107 | CCOC(=O)CC1(C)OCC(C)O1 (stereo unspecified) | inactive | –
108 | CC(=O)CC(=O)OC(C)(C)C | inactive | –
109 | Cc1c(NC(=O)c2cccnc2)c(=O)n(-c2ccccc2)n1C | inactive | –
110 | c1ccc(-c2nn[nH]n2)cc1 | inactive | –
111 | CCCCCCCCCCOC(C)=O | inactive | –
